The text below walks through data of ChEMBL document CHEMBL1961873, “Compounds: GSK PKIS; Assays: Nanosyn kinase panel” (2012).

In test [1] the target is Sphingosine kinase 1 (Homo sapiens) (UniProt Q9NYA1). The settings on record: at 1 µM.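 Also: mean SPHK1 inhibition value reported from the GSK PKIS kinase panel screen.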
In test [2] the target is T1, Sphingosine kinase 2 (Homo sapiens) (UniProt Q9NRA0).
T1 sequence (whole entry): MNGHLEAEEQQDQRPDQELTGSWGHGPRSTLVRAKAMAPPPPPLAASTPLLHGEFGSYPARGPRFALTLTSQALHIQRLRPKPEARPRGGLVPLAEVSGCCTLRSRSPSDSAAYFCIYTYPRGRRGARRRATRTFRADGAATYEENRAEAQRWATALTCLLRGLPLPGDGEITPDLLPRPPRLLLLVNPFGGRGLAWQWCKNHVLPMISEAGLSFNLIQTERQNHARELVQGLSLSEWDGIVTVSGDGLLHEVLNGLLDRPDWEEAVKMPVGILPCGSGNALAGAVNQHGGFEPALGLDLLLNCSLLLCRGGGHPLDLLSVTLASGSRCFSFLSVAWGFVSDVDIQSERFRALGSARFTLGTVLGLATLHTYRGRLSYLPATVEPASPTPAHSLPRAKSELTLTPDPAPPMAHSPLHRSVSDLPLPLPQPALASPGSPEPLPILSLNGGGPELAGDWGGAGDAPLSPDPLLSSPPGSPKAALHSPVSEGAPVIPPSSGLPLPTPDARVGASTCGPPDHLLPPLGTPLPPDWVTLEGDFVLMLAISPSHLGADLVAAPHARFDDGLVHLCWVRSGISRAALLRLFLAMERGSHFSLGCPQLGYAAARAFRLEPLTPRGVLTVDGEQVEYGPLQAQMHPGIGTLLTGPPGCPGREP
The settings on record: at 0.1 µM.

The target of test [3] is T1, Sphingosine kinase 2 (Homo sapiens). The conditions noted are these: at 1 µM.
Test [4] concerns the target Casein kinase II subunit alpha (Homo sapiens) (UniProt P68400). The settings on record: at 0.1 µM.
For test [5] the target is unchanged. The settings on record: at 1 µM.
Test [6] concerns the target T2, Inhibitor of nuclear factor kappa-B kinase subunit alpha (Homo sapiens) (UniProt O15111).
T2 sequence (whole entry): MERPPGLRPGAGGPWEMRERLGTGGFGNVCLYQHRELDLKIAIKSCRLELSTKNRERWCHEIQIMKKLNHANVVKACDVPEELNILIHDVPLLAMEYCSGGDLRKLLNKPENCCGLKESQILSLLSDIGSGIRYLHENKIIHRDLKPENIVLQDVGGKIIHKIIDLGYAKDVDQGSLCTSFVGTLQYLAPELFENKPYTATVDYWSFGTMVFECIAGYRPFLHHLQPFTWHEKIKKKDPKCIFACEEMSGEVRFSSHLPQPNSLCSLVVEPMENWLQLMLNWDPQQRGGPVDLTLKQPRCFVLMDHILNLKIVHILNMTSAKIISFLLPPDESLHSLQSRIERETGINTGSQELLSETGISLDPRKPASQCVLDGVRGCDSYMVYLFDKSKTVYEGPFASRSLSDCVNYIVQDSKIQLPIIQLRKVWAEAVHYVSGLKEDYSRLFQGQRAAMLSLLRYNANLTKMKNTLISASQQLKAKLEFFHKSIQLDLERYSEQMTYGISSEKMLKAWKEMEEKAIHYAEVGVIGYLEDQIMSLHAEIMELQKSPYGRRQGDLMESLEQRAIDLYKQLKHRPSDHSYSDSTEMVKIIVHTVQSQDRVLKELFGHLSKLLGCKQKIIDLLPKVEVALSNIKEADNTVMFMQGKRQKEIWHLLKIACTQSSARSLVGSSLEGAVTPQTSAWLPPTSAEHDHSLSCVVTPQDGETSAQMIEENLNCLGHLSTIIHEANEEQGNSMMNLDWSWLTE
The settings on record: at 0.1 µM.

For test [7], the target named is T2, Inhibitor of nuclear factor kappa-B kinase subunit alpha (Homo sapiens). The conditions noted are these: at 1 µM.
Test [8] addresses T3, Inhibitor of nuclear factor kappa-B kinase subunit beta (Homo sapiens) (UniProt O14920).
T3 sequence (whole entry): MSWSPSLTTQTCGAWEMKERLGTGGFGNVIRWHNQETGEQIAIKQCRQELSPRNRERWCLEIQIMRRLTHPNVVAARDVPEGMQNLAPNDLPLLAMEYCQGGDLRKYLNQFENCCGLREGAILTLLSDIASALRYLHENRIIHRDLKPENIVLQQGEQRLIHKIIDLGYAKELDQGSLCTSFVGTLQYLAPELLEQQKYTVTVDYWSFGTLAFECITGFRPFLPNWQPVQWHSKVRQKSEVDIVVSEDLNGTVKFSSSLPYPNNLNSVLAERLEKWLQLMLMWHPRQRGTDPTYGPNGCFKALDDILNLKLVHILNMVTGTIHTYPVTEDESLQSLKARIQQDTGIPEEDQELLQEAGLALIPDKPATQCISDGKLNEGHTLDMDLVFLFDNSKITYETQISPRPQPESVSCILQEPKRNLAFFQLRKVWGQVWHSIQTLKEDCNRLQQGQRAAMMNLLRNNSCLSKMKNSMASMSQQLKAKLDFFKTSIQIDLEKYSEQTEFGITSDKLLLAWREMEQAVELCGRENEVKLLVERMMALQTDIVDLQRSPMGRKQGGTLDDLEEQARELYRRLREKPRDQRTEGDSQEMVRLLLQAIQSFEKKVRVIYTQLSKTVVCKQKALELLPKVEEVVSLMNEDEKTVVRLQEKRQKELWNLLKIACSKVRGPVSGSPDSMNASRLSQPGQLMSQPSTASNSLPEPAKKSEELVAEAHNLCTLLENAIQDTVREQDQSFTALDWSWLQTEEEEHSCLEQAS
The conditions noted are these: at 0.1 µM.

Test [9] addresses T3, Inhibitor of nuclear factor kappa-B kinase subunit beta (Homo sapiens). The conditions noted are these: at 1 µM.
Test [10] addresses T4, Inhibitor of nuclear factor kappa-B kinase subunit epsilon (Homo sapiens) (UniProt Q14164).
T4 sequence (whole entry): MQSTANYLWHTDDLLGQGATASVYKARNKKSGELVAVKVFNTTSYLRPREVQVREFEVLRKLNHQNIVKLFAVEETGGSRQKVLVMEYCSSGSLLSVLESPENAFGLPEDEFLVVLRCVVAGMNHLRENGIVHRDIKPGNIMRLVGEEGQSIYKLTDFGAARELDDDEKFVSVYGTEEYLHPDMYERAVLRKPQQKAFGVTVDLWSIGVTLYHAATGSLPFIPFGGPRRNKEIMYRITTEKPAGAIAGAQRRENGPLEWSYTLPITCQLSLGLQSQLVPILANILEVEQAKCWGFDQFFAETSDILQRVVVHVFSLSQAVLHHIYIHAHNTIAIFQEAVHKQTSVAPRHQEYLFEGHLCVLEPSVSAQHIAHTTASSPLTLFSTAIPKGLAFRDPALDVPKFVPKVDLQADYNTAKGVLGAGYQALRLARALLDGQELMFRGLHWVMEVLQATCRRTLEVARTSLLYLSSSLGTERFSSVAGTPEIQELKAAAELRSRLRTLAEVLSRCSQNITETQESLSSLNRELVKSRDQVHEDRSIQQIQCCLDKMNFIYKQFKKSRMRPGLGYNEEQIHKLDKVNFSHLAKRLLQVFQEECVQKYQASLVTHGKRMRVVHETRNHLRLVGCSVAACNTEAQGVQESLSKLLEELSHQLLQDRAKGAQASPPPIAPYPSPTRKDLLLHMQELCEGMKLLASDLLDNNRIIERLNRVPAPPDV
The settings on record: at 0.1 µM.

For test [11], the target named is T4, Inhibitor of nuclear factor kappa-B kinase subunit epsilon (Homo sapiens). The conditions noted are these: at 1 µM.
Test [12] deals with T5, Serine/threonine-protein kinase Nek1 (Homo sapiens) (UniProt Q96PY6).
T5 sequence (whole entry): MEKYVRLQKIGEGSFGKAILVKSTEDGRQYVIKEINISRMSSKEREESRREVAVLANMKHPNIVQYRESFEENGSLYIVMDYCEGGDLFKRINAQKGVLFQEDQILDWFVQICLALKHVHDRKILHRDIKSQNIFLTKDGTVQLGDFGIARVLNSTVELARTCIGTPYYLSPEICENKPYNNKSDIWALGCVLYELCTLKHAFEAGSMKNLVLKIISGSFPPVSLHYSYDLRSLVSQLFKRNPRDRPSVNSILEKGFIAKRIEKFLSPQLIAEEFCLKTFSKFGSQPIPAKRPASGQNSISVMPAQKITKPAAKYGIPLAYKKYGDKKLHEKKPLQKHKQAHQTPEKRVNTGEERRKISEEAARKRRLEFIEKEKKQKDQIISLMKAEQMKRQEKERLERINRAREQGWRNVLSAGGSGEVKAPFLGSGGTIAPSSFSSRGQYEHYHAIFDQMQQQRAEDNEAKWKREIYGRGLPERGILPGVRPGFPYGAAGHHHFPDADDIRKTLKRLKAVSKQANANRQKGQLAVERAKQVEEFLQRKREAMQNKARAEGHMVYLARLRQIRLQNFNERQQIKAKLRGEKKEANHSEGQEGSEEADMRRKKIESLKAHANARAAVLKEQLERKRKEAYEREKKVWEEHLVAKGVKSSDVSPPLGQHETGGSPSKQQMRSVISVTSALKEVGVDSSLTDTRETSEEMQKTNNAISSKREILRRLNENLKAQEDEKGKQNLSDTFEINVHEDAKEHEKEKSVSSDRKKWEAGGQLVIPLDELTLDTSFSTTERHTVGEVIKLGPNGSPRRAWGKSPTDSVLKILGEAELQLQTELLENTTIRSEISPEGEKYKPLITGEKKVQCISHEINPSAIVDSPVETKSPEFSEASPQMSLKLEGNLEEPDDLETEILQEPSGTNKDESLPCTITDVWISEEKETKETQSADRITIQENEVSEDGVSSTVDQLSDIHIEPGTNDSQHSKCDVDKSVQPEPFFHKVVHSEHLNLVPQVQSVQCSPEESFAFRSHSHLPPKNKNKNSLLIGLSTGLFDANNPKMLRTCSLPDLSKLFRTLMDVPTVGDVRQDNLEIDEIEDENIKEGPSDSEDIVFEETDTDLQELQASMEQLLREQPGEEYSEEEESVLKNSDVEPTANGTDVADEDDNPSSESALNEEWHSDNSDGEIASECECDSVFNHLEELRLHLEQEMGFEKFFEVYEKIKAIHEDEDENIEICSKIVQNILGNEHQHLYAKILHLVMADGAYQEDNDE
The settings on record: at 0.1 µM.

Test [13] addresses T5, Serine/threonine-protein kinase Nek1 (Homo sapiens). The settings on record: at 1 µM.
Test [14] concerns the target T6, Serine/threonine-protein kinase Nek2 (Homo sapiens) (UniProt P51955).
T6 sequence (whole entry): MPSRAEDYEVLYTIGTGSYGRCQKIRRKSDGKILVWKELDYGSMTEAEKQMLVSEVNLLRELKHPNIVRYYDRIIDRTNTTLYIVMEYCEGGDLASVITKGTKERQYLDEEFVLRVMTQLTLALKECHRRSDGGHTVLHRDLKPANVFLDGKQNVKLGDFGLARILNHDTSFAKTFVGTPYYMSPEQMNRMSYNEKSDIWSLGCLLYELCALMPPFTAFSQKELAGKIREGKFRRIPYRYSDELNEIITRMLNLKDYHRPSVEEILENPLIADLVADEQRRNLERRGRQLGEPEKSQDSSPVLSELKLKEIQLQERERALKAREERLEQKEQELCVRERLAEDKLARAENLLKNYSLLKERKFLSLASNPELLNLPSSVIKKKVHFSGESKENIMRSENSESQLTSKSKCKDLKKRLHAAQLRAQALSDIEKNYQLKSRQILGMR
The conditions noted are these: at 0.1 µM.

Test [15] addresses T6, Serine/threonine-protein kinase Nek2 (Homo sapiens). The conditions noted are these: at 1 µM.
Test [16] deals with Serine/threonine-protein kinase Nek6 (Homo sapiens) (UniProt Q9HC98). The settings on record: at 0.1 µM.
Serine/threonine-protein kinase Nek6 (Homo sapiens), sequence (Q9HC98 whole entry): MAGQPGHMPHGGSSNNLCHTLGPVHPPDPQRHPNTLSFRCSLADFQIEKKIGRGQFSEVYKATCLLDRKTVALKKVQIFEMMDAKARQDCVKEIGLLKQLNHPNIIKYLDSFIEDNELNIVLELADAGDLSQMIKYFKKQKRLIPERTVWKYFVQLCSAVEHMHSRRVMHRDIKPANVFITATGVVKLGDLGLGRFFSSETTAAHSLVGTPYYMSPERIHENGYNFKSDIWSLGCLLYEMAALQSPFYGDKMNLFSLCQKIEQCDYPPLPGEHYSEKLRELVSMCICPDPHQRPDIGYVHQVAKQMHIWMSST
For test [17] the target is unchanged. The settings on record: at 1 µM.
The target of test [18] is Serine/threonine-protein kinase Nek7 (Homo sapiens) (UniProt Q8TDX7). The conditions noted are these: at 0.1 µM.
Serine/threonine-protein kinase Nek7 (Homo sapiens), sequence (Q8TDX7 whole entry, looked up): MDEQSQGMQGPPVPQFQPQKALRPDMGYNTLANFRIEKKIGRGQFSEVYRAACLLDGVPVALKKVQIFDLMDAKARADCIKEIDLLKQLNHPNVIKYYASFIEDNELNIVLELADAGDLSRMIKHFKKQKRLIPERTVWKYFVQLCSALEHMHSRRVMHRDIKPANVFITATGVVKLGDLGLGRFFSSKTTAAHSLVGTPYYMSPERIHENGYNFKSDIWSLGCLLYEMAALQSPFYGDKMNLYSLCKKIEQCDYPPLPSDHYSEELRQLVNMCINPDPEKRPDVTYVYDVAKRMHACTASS
Test [19] has the same target. The settings on record: at 1 µM.
Test [20] concerns the target T7, Serine/threonine-protein kinase Nek9 (Homo sapiens) (UniProt Q8TD19).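 Also: reported value is the mean percent inhibition of NEK9.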
T7 sequence (whole entry): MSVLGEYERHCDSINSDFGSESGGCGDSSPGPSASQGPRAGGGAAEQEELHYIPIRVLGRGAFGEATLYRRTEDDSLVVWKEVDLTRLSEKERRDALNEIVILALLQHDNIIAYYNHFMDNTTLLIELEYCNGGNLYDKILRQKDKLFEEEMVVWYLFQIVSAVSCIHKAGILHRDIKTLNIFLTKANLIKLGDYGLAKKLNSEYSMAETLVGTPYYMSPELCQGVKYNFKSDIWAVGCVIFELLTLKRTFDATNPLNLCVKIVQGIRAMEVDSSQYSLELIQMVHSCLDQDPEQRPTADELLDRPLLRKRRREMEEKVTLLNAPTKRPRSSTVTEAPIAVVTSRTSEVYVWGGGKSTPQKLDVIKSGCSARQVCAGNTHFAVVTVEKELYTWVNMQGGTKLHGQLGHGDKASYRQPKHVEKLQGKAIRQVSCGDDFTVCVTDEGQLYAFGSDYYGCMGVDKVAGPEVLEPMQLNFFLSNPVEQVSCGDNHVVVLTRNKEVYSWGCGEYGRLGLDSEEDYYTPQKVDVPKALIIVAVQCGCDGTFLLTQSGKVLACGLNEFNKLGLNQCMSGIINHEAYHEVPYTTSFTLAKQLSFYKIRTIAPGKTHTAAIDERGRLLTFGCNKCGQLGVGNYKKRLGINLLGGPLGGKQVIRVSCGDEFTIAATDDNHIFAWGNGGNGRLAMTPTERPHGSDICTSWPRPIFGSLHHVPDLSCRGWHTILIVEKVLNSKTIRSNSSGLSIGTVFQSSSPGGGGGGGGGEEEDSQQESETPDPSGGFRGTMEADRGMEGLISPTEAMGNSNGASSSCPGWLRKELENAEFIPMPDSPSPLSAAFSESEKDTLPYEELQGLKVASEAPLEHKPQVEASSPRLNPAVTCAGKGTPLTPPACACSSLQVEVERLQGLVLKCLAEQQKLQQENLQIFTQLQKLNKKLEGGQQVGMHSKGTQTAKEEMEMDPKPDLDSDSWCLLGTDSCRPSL
The settings on record: at 0.1 µM.

In general, inhibition refers to the drop in the measured response relative to a control, in per cent.

Casein kinase II subunit alpha (Homo sapiens), sequence (P68400 whole entry, looked up): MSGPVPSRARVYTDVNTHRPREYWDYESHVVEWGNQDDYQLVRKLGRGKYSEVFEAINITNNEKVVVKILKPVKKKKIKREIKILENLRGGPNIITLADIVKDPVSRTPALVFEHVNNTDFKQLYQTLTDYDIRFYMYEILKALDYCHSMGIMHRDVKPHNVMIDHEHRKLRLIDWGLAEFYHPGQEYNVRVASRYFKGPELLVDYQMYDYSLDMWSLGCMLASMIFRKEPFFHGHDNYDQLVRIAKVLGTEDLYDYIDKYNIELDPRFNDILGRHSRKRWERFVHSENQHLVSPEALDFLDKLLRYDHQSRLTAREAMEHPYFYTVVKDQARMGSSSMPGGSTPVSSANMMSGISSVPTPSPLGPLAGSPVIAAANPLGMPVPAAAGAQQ
Sphingosine kinase 1 (Homo sapiens), sequence (Q9NYA1 whole entry): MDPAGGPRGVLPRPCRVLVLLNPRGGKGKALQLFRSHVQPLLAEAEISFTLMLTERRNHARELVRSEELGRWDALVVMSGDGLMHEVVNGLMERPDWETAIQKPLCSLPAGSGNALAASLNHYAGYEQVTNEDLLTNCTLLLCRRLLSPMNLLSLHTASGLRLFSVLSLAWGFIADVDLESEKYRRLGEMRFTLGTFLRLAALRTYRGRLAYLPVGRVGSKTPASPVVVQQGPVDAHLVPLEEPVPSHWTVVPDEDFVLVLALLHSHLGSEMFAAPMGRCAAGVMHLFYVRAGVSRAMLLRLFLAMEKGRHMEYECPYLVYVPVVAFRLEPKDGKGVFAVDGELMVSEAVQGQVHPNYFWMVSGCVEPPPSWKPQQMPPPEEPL

Consider `CCn1c(-c2nonc2N)nc2c(C#CC(C)(C)O)ncc(OC3CCNCC3)c21`, for which the inhibition in [1] is 4.1%; in [2], -2.62%; in test [3] it was 0.82%; in test [4], 5.58%; in test [5], 2.13%; in [6] it was 3.92%. Moreover, the inhibition in test [7] was 0.96%; in test [8], 4.3%; in [9], 5.45%; in test [10], 79.5%; in test [11] it was 95.8%; in test [12], 2.28%. The inhibition in [13] is 2.37%; in test [14] it was 3.31%; in test [15] it was 2.51%; in test [16], -0.18%; in test [17], 1.86%; in test [18], -3.88%. Besides, the inhibition in test [19] amounted to 5.15%; in test [20] it was 2.14%.
